Experimental findings from PubChem BioAssay (NCATS) are described below.

Results filed as inconclusive are left out. Values without a mark were called inactive. Active and inactive are the calls of the source. Calls come from the whole dose curve; as a rule, active = well fitted activation curve with a large enough effect; inconclusive = small, poorly fitted or top-dose-only effect; inactive = no such curve, though single readings can be large or run the other way.
Potency is the fitted concentration of half-maximal effect.

Chain of Cellular tumor antigen p53 (Homo sapiens) (P04637 whole entry, looked up): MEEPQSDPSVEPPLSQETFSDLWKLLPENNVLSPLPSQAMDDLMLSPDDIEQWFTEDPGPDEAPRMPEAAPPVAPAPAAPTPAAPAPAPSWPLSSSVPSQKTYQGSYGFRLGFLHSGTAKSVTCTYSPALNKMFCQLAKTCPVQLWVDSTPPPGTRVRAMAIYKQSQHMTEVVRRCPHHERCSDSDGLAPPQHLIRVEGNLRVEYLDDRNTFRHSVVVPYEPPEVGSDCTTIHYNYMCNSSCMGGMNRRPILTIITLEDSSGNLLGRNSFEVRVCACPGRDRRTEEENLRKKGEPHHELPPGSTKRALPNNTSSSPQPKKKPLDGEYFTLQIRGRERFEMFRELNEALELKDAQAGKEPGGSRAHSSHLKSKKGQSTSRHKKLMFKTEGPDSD

The test addresses Cellular tumor antigen p53 (Homo sapiens) (UniProt P04637). Briefly: Primary qHTS for small molecule compounds that upregulate eGFP-tagged delta133p53alpha (in N-terminal) cells. (AID 2060322).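 For activation: series mostly up to about 56 µM; 0% = DMSO vehicle and 100% = reference activator.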 Note: nearly all actives have a fitted effect of over 75% in size. To be noted: NCI-H358 eGFP-delta133p53alpha fluorescence, 24 h; activation: active compounds read high. The procedure, abridged: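 NCI-H358 cells pre-induced 24 h with 10 ng/ml doxycycline to express N-terminal eGFP-delta133p53alpha, then dosed 24 h at 37C without doxycycline; fixed, Hoechst-stained, GFP intensity by laser scanning cytometry, normalized to DMSO (0%) and 57.5 uM 5-azacytidine (100%).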
Background: qHTS replaces the single test concentration by a dilution series.
With `CC(C)=C(C#N)C(=O)N1CCCN(c2cc(NCCC(=O)O)nc(-c3ccccn3)n2)CC1`, the activation was 3.35%.

`C[C@@H](O[C@H]1OCCN(Cc2n[nH]c(=O)[nH]2)[C@H]1c1ccc(F)cc1)c1cc(C(F)(F)F)cc(C(F)(F)F)c1`: the activation was 7.53%.

Turning to `O=C1Cc2cc(Cl)ccc2N1`, the activation is 5.08%.

With `COc1cc2c3cc1Oc1cc(ccc1O)C[C@@H]1c4c(cc(OC)c(O)c4Oc4ccc(cc4)C[C@@H]3N(C)CC2)CC[N+]1(C)C`, the activation is 19.8%.

Turning to `COc1ccc(OC)c(C(O)CNC(=O)CN)c1` (centres undefined), the activation was 8.47%.

Consider `Nc1nc(-c2ccccc2)c(Br)c(=O)[nH]1`, for which the activation is -12.6%.

Regarding `O=c1[nH]c2cc(C(F)(F)F)c(N3CCOCC3)cc2n(CP(=O)(O)O)c1=O`, the activation is 6.21%.

Consider `C1=CC2C3C=CC(C3)C2C1` (centres undefined), for which the activation is 16.4%.

As to `CN(C)CC/C=C1\c2ccccc2Sc2ccc(Cl)cc21`, the activation was 0%.

Take `Cc1cn([C@@H]2O[C@H](CO)[C@@H](O)[C@H]2F)c(=O)[nH]c1=O`: the activation was 5.67%.

Turning to `c1ccc2c(CC3=NCCN3)cccc2c1`, the activation is -10%.

Take `CC(C)N(CC[C@H](c1ccccc1)c1cc(CO)ccc1O)C(C)C`: the activation was 16.8%.

Consider `NCCCC[C@H](N[C@@H](CCc1ccccc1)C(=O)O)C(=O)N1CCC[C@H]1C(=O)O`, for which the activation was -3.95%.

On to `O=C(O)[C@@H]1[C@H]2C[C@H]3c4[nH]c5ccccc5c4CCN3C[C@@H]2CC[C@@H]1O`, for which the Potency was 3.09 µM (active).

Regarding `COc1cc2nc(Cl)nc(N)c2cc1OC`, the activation was -37.9%.

As to `CN(C)CCOc1ccc(C(=C(CCCl)c2ccccc2)c2ccccc2)cc1`, the activation was 17.8%.

As for `NC(=O)c1nnn(Cc2cc(Cl)c(C(=O)c3ccc(Cl)cc3)c(Cl)c2)c1N`, the activation is -8.58%.

As for `C=CC[N+]1([C@H]2C[C@H]3[C@@H]4CC[C@H]5C[C@H](O)[C@@H](N6CCOCC6)C[C@]5(C)[C@@H]4CC[C@]3(C)[C@H]2OC(C)=O)CCCC1`, the activation is 4.45%.

Take `CC(C)C[C@H](NC(=O)CNC(=O)[C@H](Cc1ccc(O)cc1)NC(=O)[C@H](CO)NC(=O)[C@H](Cc1c[nH]c2ccccc12)NC(=O)[C@H](Cc1cnc[nH]1)NC(=O)[C@@H]1CCC(=O)N1)C(=O)N[C@@H](CCCN=C(N)N)C(=O)N1CCC[C@H]1C(=O)NCC(N)=O` (stereo in doubt): the activation is -1.69%.

Consider `CCOc1ccc(NC(=O)CC(C)O)cc1` (centres undefined), for which the activation is -0.837%.

On to `COc1ccc2cc(CCC(C)=O)ccc2c1`, for which the activation is -16.4%.

On to `O[C@@H]1CO[C@H]2[C@@H]1OC[C@@H]2O`, for which the activation is -14.2%.

As to `CCCC(=O)O[C@]1(C(=O)CC)CC[C@H]2[C@@H]3CCC4=CC(=O)CC[C@]4(C)[C@H]3[C@@H](O)C[C@@]21C`, the activation is -20.9%.

On to `O=c1[nH]c(=O)n([C@H]2C[C@@H](O)[C@@H](CO)O2)cc1F`, for which the activation was -18.9%.

Take `Cc1ccc([C@@H]2O[C@H](CO)[C@@H](O)[C@H](O)[C@@H]2O)cc1Cc1ccc(-c2ccc(F)cc2)s1`: the activation was -12.3%.

For the compound `Nc1c(CC(=O)O)cccc1C(=O)c1ccc(Br)cc1`, the activation was -3.95%.

Take `Nc1ccc([N+](=O)[O-])cc1O`: the activation is -7.53%.

For `COc1cc(C=C2CCC/C(=C\c3ccc(O)c(OC)c3)C2=O)ccc1O`, the Potency is 19.5 µM (active).

On to `Cc1ncc(CO)c(C=O)c1O`, for which the activation was -3.35%.
